± gives the standard deviation. Over roughly 5,500 sequences, “pre-steady-state target cleavage rate” has its median near 0.1; the highest 2% begin near 0.64. This is one part of a sample in which the highest values are shown more often than they occur.
Test system: MIWI (PIWIL1) piRISC loaded with piRNA #2 (30 nt)
Experiment: pre-steady-state target cleavage rate (min^-1); MIWI and MILI are mouse PIWI proteins and EfPiwi is from a freshwater sponge; tags in brackets are library labels; higher = faster piRNA-guided slicing of the target
Conditions: guide: piRNA #2 5'p-UUAGGUAACCCAGUAGAUCCAGAGGAAUUC; auxiliary factor: 500 nM mouse GTSF1
Protocol: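 Cleave-'n-Seq: a library of target RNAs (target site embedded in constant flanks, ACAGCATTCCGCGTTAGTGATATCCG... 5' flank; DNA-blocked outside the site) at 0.1 nM was incubated with 1 nM active mouse MILI or MIWI piRISC (synthetic 5'-monophosphorylated piRNA guide) with or without 500 nM mouse GTSF1 at 33 °C for 1 min to 16 h. Uncleaved targets were sequenced and normalised to non-target controls, and the pooled three trials were fitted to a burst-and-steady-state model to give the pre-steady-state cleavage rate (min^-1; k3 is constrained to at most 1e-4). Sequence is the target site only; target names encode pairing extent (gX:gY) and contiguous / 1-mismatch / 2-mismatch / bulge geometry. Fits with R² ≤ 0 are excluded.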

Row | Sequence | pre-steady-state target cleavage rate
1 | CAAUUCCUCUGGAUCUACUGAGUUACCUAA | 0.869 ± 0.075
2 | CAUUUCCUCUGGAUCUACUGGGUUACCUAA | 0.541 ± 0.059
3 | CUUUUCCUCUCGAUCUUCUGGGUUACCUAA | 0.63 ± 0.051
4 | CUUAAGGUGAGGAUCUACUGGGUUACCUAA | 0.0307 ± 0.01
5 | CUAUUCCUCUGGAUCUACUCCGUUACCUAA | 0.0198 ± 0.0061
6 | CUUAAGGUCUGGAACUAGUGGGUUACCUAA | 0.0577 ± 0.017
7 | CAAUUCCUCUGGAUCUACUGGGUUACCAAA | 0.509 ± 0.068
8 | CUAAUCCUCUGGAUCUACUGGGUUACCUAA | 0.412 ± 0.061
9 | GAAAUCCUCUCGAUCUACUGGGUUACCUAA | 0.586 ± 0.054
10 | CUUAUCCUCUGGAUCUACUGCGUUACCUAA | 0.498 ± 0.055
11 | CUAUUCCUCUGGAAGUACUGGGUUACCUAA | 0.631 ± 0.046
12 | CUAUUCCUCUCGAUCUACUGGGUUACCAAA | 0.711 ± 0.047
13 | CAAUUCCUCUUGAUCUACUGGGUUACCUAA | 0.866 ± 0.044
14 | CUUAUCCUCUGGAUCUUCUGGGUAACCUAA | 0.0522 ± 0.013
15 | CUUAUCCUCUGGAUCUACUGGUUACCUAA | 0.0947 ± 0.024
16 | CAAUUCCUCUGGAUCUACUGGAGUUACCUAA | 0.00382 ± 0.0035
17 | GUAUUCCUCAGGAUCUACUGGGUUACCUAA | 0.0863 ± 0.033
18 | GAAUUCCUCUUGGAUCUACUGGGUUACCUAA | 0.402 ± 0.042
19 | CAUUUCCUCUGGAUCUACUGGGUUACGUAA | 0.622 ± 0.062
20 | CUAUUCCUCUGGUUCUACUGGGUUACCUUA | 0.371 ± 0.057
21 | CUAUUCCUCUUGAUCUACUGGGUUACCUAA | 0.767 ± 0.04
22 | GAAUUCCUCUGGAUCUGCUGGGUUACCUAA | 0.213 ± 0.044
23 | CAAUUCCUCUGGAUACUACUGGGUUACCUAA | 0.519 ± 0.068
24 | CUAUUCCUCUGAGAUCUACUGGGUUACCUAA | 0.471 ± 0.042
25 | CUUAUCCUCUGGAUCUUCUGGGAUACCUAA | 0.144 ± 0.025

Row | Sequence | pre-steady-state target cleavage rate
26 | CAAUUCCUCUCGUUCUACUGGGUUACCUAA | 0.82 ± 0.071
27 | CAAUUCCUCUGGGUCUACUGGGUUACCUAA | 0.562 ± 0.037
28 | CUAUUCCUCUGGUUCUACUGGGUAACCUAA | 0.156 ± 0.033
29 | GAAUUCCUCUGGAUAUACUGGGUUACCUAA | 0.551 ± 0.038
30 | CAAUUCCUCUGGUUCUACUCGGUUACCUAA | 0.167 ± 0.014
31 | CUUAUCCUCUGGAUGCUACUGGGUUACCUAA | 0.277 ± 0.034
32 | CAAUUCCUCUCGAUCUUCUGGGUUACCUAA | 0.737 ± 0.059
33 | CUUAUCCUCUGGAUCUACUGGGUUAACUAA | 0.407 ± 0.071
34 | CUUAAGGUCUGGAUCUACUGCGUUACCAAA | 0.109 ± 0.029
35 | CAAUUCCUCUGGAUCUACUGUGUUACCUAA | 0.751 ± 0.075
36 | CUUAUCCUCUGGAUCUACAGGGUAACCUAA | 0.128 ± 0.023
37 | CUUAAGGUCUGGAUCUACUGGGUUACAUAA | 0.606 ± 0.054
38 | GAAUUCCACAGGAUCUACUGGGUUACCUAA | 0.408 ± 0.05
39 | CUUAUCCUCUGGAUCUACUGGGUUACGUUA | 0.469 ± 0.07
40 | CAAUUCCUCUCGAUCUACUGCGUUACCUAA | 0.907 ± 0.084
41 | CAAUUCCUCACCAUCUACUGGGUUACCUAA | 0.573 ± 0.069
42 | CAAUUCCUCUGGAUCUACAGGGUUAGCUAA | 0.157 ± 0.054
43 | CUAUUCCUCUGGAACUACUGGGUUACGUAA | 0.47 ± 0.031
44 | CUUAAGGAGUAGAUCUACUGGGUUACCUAA | 0.00567 ± 0.0048
45 | CAAUUCCUCUGGUUCUACUGGGUUACGUAA | 0.688 ± 0.045
46 | CAAUUCCUCUGGAACUACUCGGUUACCUAA | 0.157 ± 0.022
47 | CAAUUCCUCUCGAUCAACUGGGUUACCUAA | 0.721 ± 0.053
48 | GAAUUCCUCUGGAACUACUGGGUUACCAAA | 0.233 ± 0.056
49 | GAAUUCCUGUGGAUCUACUGGGUUACGUAA | 0.637 ± 0.063
50 | CUUAACCUCUCGAUCUACUGGCUUACCUAA | 0.173 ± 0.016

Row | Sequence | pre-steady-state target cleavage rate
51 | CUAUGCCUCUGGAUCUACUGGGUUACCUAA | 0.275 ± 0.037
52 | CUUUUCCUCUCGAUCUACUGGGUUUCCUAA | 0.509 ± 0.058
53 | CUUAACCUCUGGAUCUAGUGGGUUACCAAA | 0.0597 ± 0.0073
54 | CUUUUCCUCUCCAUCUACUGGGUUACCUAA | 0.554 ± 0.044
55 | CUUAUCCUCUGGAUAUACUGGGUUACCUAA | 0.688 ± 0.052
56 | CUAUACCUCUGGAUCUACUGCGUUACCUAA | 0.732 ± 0.066
57 | CUAUUCCUCUCGGAUCUACUGGGUUACCUAA | 0.575 ± 0.089
58 | CAAUACCUCUGGAUCUACUGGGUUACGUAA | 0.567 ± 0.059
59 | CUUAAGGUCUGGAUCUACUGCGUUUCCUAA | 0.0557 ± 0.014
60 | CAAUUCCACUGGAUCUACUGGGUUAGCUAA | 0.223 ± 0.076
61 | CUUAUCCUCUGGAUCUACUGGGUUACCAUA | 0.497 ± 0.069
62 | GAAUUCCUCUGGAUCUACUGGAGUUACCUAA | 0.00576 ± 0.0035
63 | GAAUUCCUCUGGAUCUACUGAGGUUACCUAA | 0.00556 ± 0.0037
64 | CUUAAGGUCUUGGAUCUACUGGGUUACCUAA | 0.291 ± 0.03
65 | CUUUUCCUCUCGUUCUACUGGGUUACCUAA | 0.519 ± 0.041
66 | CUUAUCCUCUCCAUCUACUGGGUUACCUAA | 0.422 ± 0.033
67 | CUUUUCCUCUGGAUCUACUGGGUAACCAAA | 0.13 ± 0.034
68 | CUAUACCUCUGGAUCUACUGGGUUACCUAA | 0.544 ± 0.084
69 | GAAUUCCUCUGGAUCUACUCGGUUACGUAA | 0.155 ± 0.021
70 | CUAUACCUCUGGAUCUACUGGGUUACGUAA | 0.674 ± 0.032
71 | CUAAUCCUCUGGAUCAACUGGGUUACCUAA | 0.381 ± 0.043
72 | GAAUACCUCAGGAUCUACUGGGUUACCUAA | 0.421 ± 0.043
73 | CUAUUCCUCCUGGAUCUACUGGGUUACCUAA | 0.613 ± 0.06
74 | GAAUUCCACUGGAUCUACUGCGUUACCUAA | 0.744 ± 0.063

Reference: the supplement of paper PMC10338343
